Some test systems named below: SK-MEL-2 melanoma; EKVX NSCLC; SN12C renal; UO-31 renal; TK-10 renal; ACHN renal; CAKI-1 renal; A498 renal; CCRF-CEM leukemia; MOLT-4 leukemia; SR leukemia; RPMI-8226 leukemia; OVCAR-8 ovarian; OVCAR-5 ovarian; OVCAR-4 ovarian; IGROV1 ovarian; OVCAR-3 ovarian; HS 578T breast; NCI/ADR-RES ovarian; SK-OV-3 ovarian.
Holding throughout (assay): NCI-60 one-dose screen, 48 h (100 = growth as untreated, 0 = no growth, -100 = all killed)
Common to all, as to conditions: 10 µM unless noted

We go through eight compounds from PubChem BioAssay (NCI).

Compounds without any hit were thinned out: in the full panel of roughly 83,000, 20% have a hit.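 For each line, cells grew in 96-well plates with the test compound present at a single concentration for 48 hours.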 A number with no mark means an inactive call. The source made the active and inactive calls. The calls were made as follows: active = growth percent below 10; inactive = the rest.

`Cc1c(Cl)cccc1NC(=O)c1sc2nc3c(cc2c1N)CCCC3`: the growth in the assay with SK-MEL-2 melanoma was 22.1%; in the assay on EKVX NSCLC it was 52.4%; in the assay on SN12C renal, 41.2%; with UO-31 renal, 45.8%; with TK-10 renal, 62.2%; with ACHN renal, 47.2%. The growth is 33.9% in the assay with CAKI-1 renal; -1.63% (active) with A498 renal; 20.4% in the assay on CCRF-CEM leukemia; 21.6% in the assay with MOLT-4 leukemia; 9.71% (active) with SR leukemia; 33% in the assay on RPMI-8226 leukemia. Also, the growth in the assay on OVCAR-8 ovarian was 46.1%; in the assay with OVCAR-5 ovarian, 75.7%; with OVCAR-4 ovarian, 60.5%; with IGROV1 ovarian, 57.2%; in the assay with OVCAR-3 ovarian, 10.9%; in the assay with HS 578T breast, 40.3%. Besides, in the assay with NCI/ADR-RES ovarian, the growth is 27.1%.

Consider `COC(=O)c1nc(-c2ccccc2)oc1S(=O)(=O)NCC(c1ccc(Cl)cc1)N1CCCCC1` (centres undefined), for which the growth is 93.8% in the assay on SK-MEL-2 melanoma; 104% with EKVX NSCLC; 75.5% in the assay on SN12C renal; 61.2% in the assay on UO-31 renal; 67.3% with TK-10 renal; 68.2% with ACHN renal. The growth in the assay with CAKI-1 renal was 49.4%; with A498 renal, 96.4%; with CCRF-CEM leukemia it was -19.2% (active); in the assay on MOLT-4 leukemia, 1.79% (active); in the assay with SR leukemia, -3.58% (active); in the assay with RPMI-8226 leukemia it was 20%. The growth in the assay with OVCAR-8 ovarian was 57%; with OVCAR-5 ovarian, 90.8%; in the assay on OVCAR-4 ovarian, 89.3%; with SK-OV-3 ovarian it was 95.5%; in the assay on IGROV1 ovarian it was 56.5%; in the assay with OVCAR-3 ovarian, 57.5%. Further, the growth with HS 578T breast was 100%; in the assay on NCI/ADR-RES ovarian, 89%.

On to `O=C(CSc1nc(-c2ccccc2)cn1-c1ccc(Cl)cc1)c1ccc([N+](=O)[O-])cc1`, for which the growth was 86.9% in the assay with SK-MEL-2 melanoma; 92.7% in the assay with EKVX NSCLC; 86.5% with SN12C renal; 59.7% in the assay with UO-31 renal; 96.4% in the assay with TK-10 renal; 95.1% in the assay on ACHN renal. Moreover, the growth with CAKI-1 renal was 89%; in the assay with A498 renal it was 74.6%; in the assay on CCRF-CEM leukemia, 83.2%; with MOLT-4 leukemia it was 68.4%; in the assay on SR leukemia it was 72.2%; in the assay with RPMI-8226 leukemia it was 80.4%. Further, the growth with OVCAR-8 ovarian is 94.1%; with OVCAR-5 ovarian, 95.4%; in the assay with OVCAR-4 ovarian, 92.8%; in the assay with SK-OV-3 ovarian, 96.6%; in the assay on IGROV1 ovarian, 96.5%; in the assay with OVCAR-3 ovarian, 78.8%. Besides, the growth in the assay with HS 578T breast is 62.8%; with NCI/ADR-RES ovarian, 91.2%.

For `COc1ccc2c(O)cc3c(c2c1)[C@H](CCl)CN3C(=O)c1cc2cc(NC(=O)CCN3CCOCC3)ccc2[se]1`, the growth with SK-MEL-2 melanoma was -84.3% (active); in the assay on EKVX NSCLC it was -59.3% (active); in the assay with SN12C renal it was -88.1% (active); with UO-31 renal it was -46.9% (active); with TK-10 renal, -32.2% (active); in the assay with ACHN renal it was -1.81% (active). The growth is -26.3% (active) in the assay on CAKI-1 renal; -90.9% (active) in the assay on A498 renal; 76% with CCRF-CEM leukemia; 74.2% with MOLT-4 leukemia; 52.5% in the assay with SR leukemia; 79.7% in the assay on RPMI-8226 leukemia. In addition, the growth in the assay with OVCAR-8 ovarian is -98.1% (active); in the assay on OVCAR-5 ovarian, -44.6% (active); in the assay with OVCAR-4 ovarian it was -25.4% (active); in the assay on IGROV1 ovarian it was -60.1% (active); with OVCAR-3 ovarian it was -7.3% (active); in the assay with HS 578T breast, 5.52% (active). The growth in the assay with NCI/ADR-RES ovarian was -34.4% (active).

In the case of `C#Cc1ccc(NC(=O)Cc2ccc(/C=C/C(=O)c3nccn3C)cc2)cc1`, the growth was 103% in the assay on SK-MEL-2 melanoma; 78.4% with EKVX NSCLC; 68% with SN12C renal; 58.7% in the assay on UO-31 renal; 94.9% in the assay with TK-10 renal; 96.5% in the assay with ACHN renal. In addition, the growth in the assay with CAKI-1 renal is 47.7%; in the assay on A498 renal it was 105%; in the assay with CCRF-CEM leukemia, 21.4%; with MOLT-4 leukemia it was 40.8%; in the assay on SR leukemia, 20.8%; in the assay on RPMI-8226 leukemia, 19.2%. For the same compound, the growth in the assay on OVCAR-8 ovarian was 26.2%; with OVCAR-5 ovarian, 105%; in the assay on OVCAR-4 ovarian it was 69.9%; in the assay on SK-OV-3 ovarian, 109%; in the assay with IGROV1 ovarian it was 52.8%; in the assay with OVCAR-3 ovarian, 12%. The growth with NCI/ADR-RES ovarian was 34.5%.

Regarding `COc1c(O[C@@H]2OC(CO)[C@H](O)[C@H](O)C2O)cc2oc3cc(O)c(CC=C(C)C)c(O)c3c(=O)c2c1CC=C(C)C` (some centres undefined), the growth in the assay on SK-MEL-2 melanoma was 97.3%; with EKVX NSCLC, 93.5%; in the assay on SN12C renal, 84.4%; with UO-31 renal, 90.8%; in the assay on TK-10 renal, 110%; with ACHN renal, 96.5%. For the same compound, the growth in the assay with CAKI-1 renal was 103%; in the assay on A498 renal, 83.8%; in the assay on CCRF-CEM leukemia, 92.9%; with MOLT-4 leukemia, 62.2%; in the assay with SR leukemia, 102%; with RPMI-8226 leukemia it was 96.4%. Further, the growth with OVCAR-8 ovarian is 87.3%; in the assay with OVCAR-5 ovarian it was 108%; in the assay on OVCAR-4 ovarian, 115%; in the assay with SK-OV-3 ovarian, 97.7%; in the assay on IGROV1 ovarian it was 91%; with OVCAR-3 ovarian it was 99.7%. In addition, the growth with NCI/ADR-RES ovarian was 101%.

`Cn1cc(-c2nc(-c3c[nH]c4c(Cl)nccc34)cs2)c2ccccc21`: the growth in the assay on SK-MEL-2 melanoma is 99.2%; with EKVX NSCLC it was 86.7%; in the assay on SN12C renal, 94.5%; in the assay on UO-31 renal it was 94.6%; in the assay on TK-10 renal, 81.2%; in the assay on ACHN renal it was 107%. Also, the growth with CAKI-1 renal is 87%; with A498 renal, 77.8%; in the assay with CCRF-CEM leukemia, 92.3%; in the assay with MOLT-4 leukemia it was 83.9%; with SR leukemia it was 73.7%; in the assay on RPMI-8226 leukemia, 87.2%. Moreover, the growth in the assay on OVCAR-8 ovarian was 91.1%; in the assay on OVCAR-5 ovarian, 120%; in the assay with OVCAR-4 ovarian, 86.4%; in the assay on SK-OV-3 ovarian, 108%; in the assay with IGROV1 ovarian, 105%; in the assay on OVCAR-3 ovarian, 107%. In addition, the growth in the assay with NCI/ADR-RES ovarian was 98%.

As to `O=C(Nc1ncc(Cc2ccc(Cl)cc2)s1)c1ccc2c(c1)OCCO2`, the growth was 41% in the assay with SK-MEL-2 melanoma; 35.7% with EKVX NSCLC; 30.8% with SN12C renal; 50.2% with UO-31 renal; 49.5% in the assay on TK-10 renal; 29.8% in the assay with ACHN renal. The growth in the assay on CAKI-1 renal is 28.7%; in the assay on A498 renal it was -2.66% (active); with CCRF-CEM leukemia, 15.4%; in the assay on MOLT-4 leukemia it was 6.99% (active); in the assay with SR leukemia, 4.7% (active); with RPMI-8226 leukemia, 20%. The growth in the assay on OVCAR-8 ovarian is 21.7%; in the assay with OVCAR-5 ovarian it was 37.1%; in the assay on OVCAR-4 ovarian, 50%; with IGROV1 ovarian it was 22.3%; with OVCAR-3 ovarian, 2.45% (active); with HS 578T breast, 23.6%. In addition, the growth with NCI/ADR-RES ovarian is 10.9%.
